PubChem BioAssay AID1508622 (National Center for Advancing Translational Sciences (NCATS), 2021)
Active and inactive are the calls of the source. Calls come from the whole dose curve; as a rule, active = well fitted activation curve with a large enough effect; inconclusive = small, poorly fitted or top-dose-only effect; inactive = no such curve, though single readings can be large or run the other way.

assay: Confirmatory qHTS for Identification of Small Molecule Activators of Huntingtin-Antisense Promoter Activity; details: HEK293 HTT-AS promoter firefly luciferase reporter, 24 h; series mostly up to 57.5 µM
How it was run: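 Plated reporter HEK293 cells (24 h) received library compounds at up to 57.5 uM final or 50 uM PTC124, incubated 24 h at 37C; firefly luciferase luminescence was then recorded with Dual-Glo reagent.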

Potency, inactive:
COc1ccc(OC2CCN(S(=O)(=O)c3ccc(OC)cc3)CC2)cc1, COc1ccc(N2CCN(C(CNC(=O)c3ccc(C)cc3)c3ccc4c(c3)OCO4)CC2)cc1 (stereo not drawn), CCN1c2ccccc2-c2nc(SCC(=O)Nc3cc(F)ccc3F)ncc2S1(=O)=O, COc1ccc(Cn2c(SCc3ccc(C(=O)NC4CCCC4)cc3)nc3ccncc32)cc1, Cc1ccc(Cl)cc1N1CCN(C(=O)C2CCN(S(=O)(=O)c3ccc4c(c3)oc(=O)n4C)CC2)CC1, COc1ccc(-c2noc(N3CCN(c4ccc(C)cc4)C(C)C3)n2)cc1OC (stereo not drawn), Cc1ccc(Cl)cc1-n1ncc2c(NC3CCCCC3)ncnc21, Cc1nc(Nc2n[nH]c3c2CN(C(=O)N[C@H](CN(C)C)c2ccccc2)C3(C)C)c2sccc2n1, CCc1ccc(NC(=O)c2ccc(F)c(S(=O)(=O)NCc3ccc(Cl)c(Cl)c3)c2)cc1, CCCc1ccc(C2Sc3ccccc3NC3=C2C(=O)c2ccccc23)cc1 (stereo not drawn), CCOc1ccc(CCNC(=O)c2ccc(CS(=O)(=O)Cc3ccccc3Cl)o2)cc1OCC, CCOc1ccc(S(=O)(=O)N(C(=O)c2ccncc2)c2ccc3oc(C)c(C(=O)OC)c3c2)cc1, Cc1c(Cl)ccc2sc(N3CCN(C(=O)CCS(=O)(=O)c4ccc(F)cc4)CC3)nc12, Cc1ccc(Cl)cc1-n1ncc2c(NCCCc3ccccc3)ncnc21, COc1ccc(CCNC(=O)Cn2nc(C)c3c(C)n(-c4ccc(C)cc4)nc3c2=O)c(OC)c1, CN(CC(=O)Nc1ccc(OC(F)(F)F)cc1)S(=O)(=O)c1ccc2c(c1)CCC(=O)N2, CCc1ccccc1N(C)C(=O)C1CCCN(c2ncnc3c2nc2n3CCCCC2)C1 (stereo not drawn), COc1ccc(S(=O)(=O)Nc2cc3c(C(=O)OC(C)C)c(C)oc3c3ccccc23)cc1, CCCCC(CC)CNC(=O)Cc1ccc(-n2c(=O)[nH]c3ccccc3c2=O)cc1 (stereo not drawn), COc1cccc(NC(=O)/C(C#N)=C\c2cn(Cc3ccc(C)cc3)c3ccccc23)c1, COc1ccc(CCNC(=O)c2cc3sccc3n2Cc2ccc(Cl)cc2)cc1OC, O=C(NCCc1csc(-c2ccc(F)cc2)n1)c1cccc(F)c1, Cc1oc(-c2ccc(Cl)cc2)nc1CN1CCCC(C(=O)NCCc2ccccc2)C1 (stereo not drawn), CCN(CC)S(=O)(=O)c1ccc(NC(=O)CCc2c(C)nc3cc(-c4ccc(Cl)cc4)nn3c2C)cc1, Cc1cc(N2CCC(C)CC2)nc2ccc(NC(=O)CCC(=O)N3CCN(c4cccc(C(F)(F)F)c4)CC3)cc12, O=C(NCCn1cc(SCc2ccccc2)c2ccccc21)c1cccs1, Cn1c(COc2ccccc2C(C)(C)C)nc2ccccc21, Cc1ccc(Cl)cc1-n1ncc2c(N3CCC(C)CC3)ncnc21, CCOc1ccc(NC(=O)c2c(Nc3ccccc3C)sc(C(=O)c3ccc(Cl)cc3)c2N)cc1, COC(=O)C1=C(C)NC(C)=C(C(=O)OCC(C)=O)C1c1ccccc1[N+](=O)[O-] (stereo not drawn), CCCCOc1ccc(CNC(=O)Cc2ccc(NC(=O)N3CCSc4ncccc43)cc2)cc1, O=C(CSc1nc(-c2ccc(F)cc2)[nH]c1-c1ccccc1)Nc1ccccc1, CCOc1ccc(CCNC(=O)CSCc2nc(-c3cccc(C)c3)oc2C)cc1OCC, COc1ccc(-c2noc(C(C)NC(=O)c3ccco3)n2)cc1 (stereo not drawn), COc1ccc2sc(N(Cc3cccnc3)C(=O)c3ccco3)nc2c1, COc1ccccc1CNS(=O)(=O)c1ccc2c(c1)CC(C)N2C(=O)C1CCC1 (stereo not drawn), CCOc1ccccc1CNC(=O)c1ccc(NC(=O)N2CCSc3ncccc32)cc1, Cc1ccc(NCc2cccn2-c2nnc(N3CCC(C(=O)NCc4ccc(OC(C)C)cc4)CC3)s2)cc1
